{
  "source": "PubChem BioAssay",
  "note": "Active and inactive are the calls of the source. No rule for the calls is given here.",
  "data": [
    {"test_system": "Aerobactin synthetase IucA (Klebsiella pneumoniae, hypervirulent)", "assay": "biochemical IucA inhibition screen of LOPAC library by absorbance (AID 1346212);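 also: 100% = no compound wells and 0% = no enzyme wells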", "details": "IucA enzyme assay, absorbance (OD) readout; stronger effect = lower value;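 tested at 8 µM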", "values": [
      {"smiles": "Cc1cccc(C)c1OCC(N)C(C)C", "note": "(centres undefined)", "remaining activity": "97.7% (inactive)"},
      {"smiles": "CC(C)NC[C@H](O)COc1ccc(CC(N)=O)cc1", "remaining activity": "115% (inactive)"},
      {"smiles": "COc1cc2ncc(-c3ccccc3)nc2cc1OC", "remaining activity": "120% (inactive)"},
      {"smiles": "CN(C)CC/C=C1\\c2ccccc2COc2ccccc21", "remaining activity": "121% (inactive)"},
      {"smiles": "CC(C)C[C@H](NC(=O)[C@H]1O[C@@H]1C(=O)O)C(=O)NCCCCN=C(N)N", "remaining activity": "115% (inactive)"},
      {"smiles": "CCCCCCCC/C=C\\CCCCCCCC(=O)NCCO", "remaining activity": "98.7% (inactive)"},
      {"smiles": "O=C(O)CNC(=O)C(CS)Cc1ccccc1", "note": "(centres undefined)", "remaining activity": "119% (inactive)"},
      {"smiles": "CNC(=O)[C@H]1O[C@@H](n2cnc3c(NCc4cccc(I)c4)nc(Cl)nc32)[C@H](O)[C@@H]1O", "remaining activity": "103% (inactive)"},
      {"smiles": "NCCCCNCCCN", "remaining activity": "107% (inactive)"},
      {"smiles": "C[C@]1(C2CCCC2)Cc2cc(OCC(=O)O)c(Cl)c(Cl)c2C1=O", "remaining activity": "113% (inactive)"},
      {"smiles": "Cc1nc(N=Nc2cc(S(=O)(=O)O)c3cc([N+](=O)[O-])cc(S(=O)(=O)O)c3c2)c(COP(=O)(O)O)c(C=O)c1O", "remaining activity": "118% (inactive)"},
      {"smiles": "Ic1ccc(N2CCN(Cc3c[nH]c4ncccc34)CC2)cc1", "remaining activity": "115% (inactive)"},
      {"smiles": "Fc1ccc(CN(C2=NCCN2)c2c(Cl)cccc2Cl)cc1", "remaining activity": "113% (inactive)"},
      {"smiles": "NCCCCCCCCCCN", "remaining activity": "104% (inactive)"},
      {"smiles": "CC(C)Cn1cnc2c(N)nc3ccccc3c21", "remaining activity": "102% (inactive)"},
      {"smiles": "NC(=O)C1=CN(C2OC(COP(=O)(O)OP(=O)(O)OC[C@H]3O[C@@H](n4cnc5c(N)ncnc54)C(OP(=O)(O)O)[C@H]3O)C(O)C2O)C=CC1", "note": "(some centres undefined)", "remaining activity": "112% (inactive)"},
      {"smiles": "NCCNC(=O)c1ncsc1-c1cccc(F)c1", "remaining activity": "88.1% (inactive)"},
      {"smiles": "CSC(N)=NCCC[C@H](N)C(=O)O", "remaining activity": "123% (inactive)"},
      {"smiles": "CC(CCc1ccc(O)cc1)NCCc1ccc(O)c(O)c1", "note": "(centres undefined)", "remaining activity": "98.4% (inactive)"},
      {"smiles": "Cc1ccc(=O)n(-c2ccccc2)c1", "remaining activity": "120% (inactive)"},
      {"smiles": "S=C(S)OC1CC2CC1C1CCCC21", "note": "(centres undefined)", "remaining activity": "94.5% (inactive)"},
      {"smiles": "N[C@H](C(=O)O)c1cc(O)cc(O)c1", "remaining activity": "108% (inactive)"},
      {"smiles": "Nc1ccc2c3c(cccc13)C(=O)NC2=O", "remaining activity": "112% (inactive)"},
      {"smiles": "O=C1c2ccccc2-c2n[nH]c3cccc1c23", "remaining activity": "88.6% (inactive)"}
    ]}
  ]
}
